The results in this text go back to PubChem BioAssay.

Molecules are shown by their SMILES. Activity calls are given as the source filed them.

The experiment is described as follows: plasmodial surface anion channel blockers, osmotic lysis – cell-based, P. falciparum Indochina, OD700, 18 h, primary screen (AID 1157). As to conditions: P. falciparum Indochina infected erythrocytes, osmotic lysis OD700, 18 h; higher = more signal, called active from +8 up or from −8 down.
Regarding `COc1cc2c(cc1O)C(C1CC1)N(Cc1cc3c(cc1Br)OCO3)CC2` (stereo unspecified), the z-score is 0.72 (inactive). As to `C=C(CCCC)C(=O)CC[C@H](OC(C)=O)c1cccc(OCCO)c1`, the z-score was -1.85 (inactive).

In the case of `C=CC[C@]1(C(=O)N2CCCCC2)N=C(c2ccc(OCCCO)cc2)O[C@H]1c1ccccc1`, the z-score was 1.11 (inactive).

On to `COCCOC(=O)N1C(=O)[C@@]2(c3cc(C#CCCO)ccc31)[C@H](C(=O)N1CCN(c3ncccn3)CC1)[C@H]1C(=O)O[C@H](c3ccccc3)[C@H](c3ccccc3)N1[C@@H]2c1ccccc1OCCO`, for which the z-score is 0.761 (inactive). With `COCCOC(=O)N1C(=O)[C@@]2(c3cc(C#CCCO)ccc31)[C@H](C(=O)N1CCc3cc(OC)c(OC)cc3C1)[C@H]1C(=O)O[C@H](c3ccccc3)[C@H](c3ccccc3)N1[C@@H]2c1ccc(O)cc1`, the z-score is 0.222 (inactive). The same measure for `CCCCN1CC=CC23O[C@@H]4/C=C\CCC(C)OC(=O)C4[C@H]2C(=O)N(CCCCCO)[C@@H]3C1=O` (stereo partly specified): 0.406 (inactive).

On to `C=CCN1C(=O)[C@@]2(O[C@@H](CCO)[C@H]([Si](C)(C)c3ccc(OC)cc3)[C@H]2C)c2cc(NC(=O)c3ccc(OC)cc3)ccc21`, for which the z-score was 1.75 (inactive). Take `CC(=O)n1cc(C(O)C2C=CC3C(=O)N(C)C(=O)C3N2Nc2ccccc2)c2ccccc21` (stereo unspecified): the z-score is 0.876 (inactive). As for `Cc1ccc(C(C)CC(O)C2C=CC3C(=O)N(c4ccccc4)C(=O)C3N2Nc2ccc([N+](=O)[O-])cc2)o1` (stereo unspecified), the figure is 1.49 (inactive).

Regarding `[N-]=[N+]=NCc1ccccc1[C@H]1OC(c2ccc(OCCCO)cc2)=N[C@@]1(Cc1ccccc1)C(=O)NCc1ccccc1`, the z-score was 1.77 (inactive). As to `COc1ccc([Si](C)(C)[C@@H]2[C@@H](CCO)O[C@]3(C(=O)N(Cc4ccc(N5C(=O)COc6ccccc65)cc4)c4ccccc43)[C@H]2C)cc1`, the z-score was 2.39 (inactive). With `CN(C)CCCNC(=O)[C@@]1(C)c2ccccc2C(=O)N(Cc2cc(F)cc(C(F)(F)F)c2)[C@H]1c1ccc(CO)cc1`, the z-score was -0.0617 (inactive). As for `C=C(COC)/C(=C/C[C@@H](OC(C)=O)c1ccc(OCCO)cc1)c1cc(C(=O)OC)ccc1OC`, the z-score was 0.601 (inactive). As for `CCCC[C@@H]1C[C@H]1[C@@H](NC(=O)c1ccco1)c1ccc(Cl)cc1`, the figure is 0.74 (inactive). As for `CC1CC/C=C\[C@H]2OC34C=CCN(Cn5nnc6ccccc65)C(=O)[C@H]3N(C(CO)C(C)C)C(=O)[C@@H]4C2C(=O)O1` (stereo partly specified), the figure is 0.527 (inactive); as for `[N-]=[N+]=Nc1ccccc1[C@H]1OC(c2ccc(OCCCO)cc2)=N[C@@]1(Cc1ccccc1)C(=O)O`, 7.43 (inactive). The same measure for `O=C1C2C=CC(C(O)C(c3ccccc3)c3ccccc3)N(n3cnnc3)C2C(=O)N1Cc1ccccc1` (stereo unspecified): 0.949 (inactive); for `CN1C(=O)C2C=CC(C(O)Cc3ccccc3)N(Nc3ccccc3)C2C1=O` (stereo unspecified): 0.9 (inactive). Turning to `NC(=O)[C@@H]1[C@H]2C(=O)O[C@H](c3ccccc3)[C@H](c3ccccc3)N2[C@H](c2ccc(O)cc2)[C@@]12C(=O)Nc1ccc(C#CC3(O)CCCCCC3)cc12`, the z-score was 0.812 (inactive). The same measure for `COCCOC(=O)N1C(=O)[C@@]2(c3cc(C#Cc4ccc(OC)cc4)ccc31)[C@H](C(=O)N1CCCCCCC1)[C@H]1C(=O)O[C@H](c3ccccc3)[C@H](c3ccccc3)N1[C@@H]2c1ccc(OCCO)cc1`: 0.442 (inactive); for `CCOC(=O)C[C@H]1[C@H](OC(=O)Cc2ccc3c(c2)OCO3)[C@@H](NC(=O)c2ccc(-c3ccccc3)cc2)c2cc(OCCCO)ccc2N1C(=O)Cc1ccc(OC)cc1`: 0.464 (inactive); for `O=C1[C@H]2C=C(Br)[C@H](C[C@@H]2c2ccccc2)[C@@]12CO2`: 0.279 (inactive).

For the compound `CCOC(=O)[C@H]1C/C=C/C[C@H](C(=O)OCC)C(=O)O[C@H]2[C@@H](OC)O[C@H](CO)[C@@H](OC(=O)Nc3ccc(C#N)cc3)[C@@H]2OC1=O`, the z-score was 1.13 (inactive). Regarding `COC(=O)C(CC#Cc1ccc2c(c1)[C@]1(C(=O)N2)[C@H](c2ccc(O)cc2)N2[C@H](c3ccccc3)[C@H](c3ccccc3)OC(=O)[C@H]2[C@@H]1C(=O)Nc1nc2ccccc2s1)C(=O)OC`, the z-score is -1.84 (inactive).

For the compound `COc1ccc(C(O)C2C=CC3C(=O)NC(=O)C3N2Nc2ccccn2)cc1` (stereo unspecified), the z-score is 0.778 (inactive). Turning to `C#CCN(CC1=CCCCC1)[C@H](c1ccccc1Br)[C@@H](O)Cc1ccccc1`, the z-score is 0.109 (inactive).
